# Shown is part of a subset that was picked to be rich in hits.
# U2OS ROS induce – inducers of reactive oxygen species in cancer cells; U2OS ROS induction, H2DCF-DA fluorescence; ROS induction (% of piperlongumine), % at 10 µM; actives 2% (n = 46,000); in the data active = ROS induction above about 79%, passing the limit was not always enough;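 also: 0% = DMSO vehicle median and 100% = reference compound median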
# * = called active by the depositor.
SMILES,U2OS ROS induce
CC(C)NC(=O)Nc1ccc2c(c1)C(=O)N([C@@H](C)CO)C[C@@H](C)[C@H](CN(C)C(=O)NC(C)C)O2,33.8
C[C@H]1CN([C@@H](C)CO)C(=O)c2cc(NS(=O)(=O)c3cn(C)cn3)ccc2O[C@H]1CN(C)S(=O)(=O)c1ccccc1,8.2
COCCCNC(=O)[C@]1(Cc2ccccc2CN=[N+]=[N-])N=C(c2ccc(OCCCO)cc2)O[C@@H]1c1ccccc1,52.6
COC(=O)c1cc(NC(=O)c2cccc(Cl)c2)cc(C(=O)OC)c1,-7.3
O=C(CN1C(=O)c2ccccc2C1=O)Nc1nccs1,-15.6
CCOc1ccc([C@H]2[C@@H]3CN(Cc4ccccc4)CC=C3C(C#N)=C(N)C2(C#N)C#N)cc1,48.0
C[C@H]1CN([C@@H](C)CO)C(=O)c2cc(N(C)C)ccc2O[C@H]1CN(C)Cc1ccc(-c2ccccc2)cc1,3.1
CCc1cc(C(c2ccc(Cl)cc2)N2CCN(CCO)CC2)c(NC(=O)c2ccccc2)s1 (centres undefined),89.0*
COCCOC(=O)N1C(=O)[C@@]2(c3cc(C#CCNC(N)=O)ccc31)[C@H](C(=O)NC[C@H](O)c1ccccc1)[C@H]1C(=O)O[C@H](c3ccccc3)[C@H](c3ccccc3)N1[C@@H]2c1ccc(O)cc1,8.2
O=C(CSc1nc(NCc2ccccc2)c2ccccc2n1)c1ccc(F)cc1,35.3
C[C@H](CO)N1C[C@H](C)[C@H](CN(C)Cc2ccncc2)Oc2c(NC(=O)c3ccc(-c4nccs4)cc3)cccc2C1=O,4.5
COc1ccc([Si](C)(C)[C@H]2[C@H](CCO)O[C@@]3(C(=O)N(Cc4ccc(N5CCCCC5=O)cc4)c4ccccc43)[C@@H]2C)cc1,73.7
CCn1c(SCc2nc3ccccc3c(=O)[nH]2)nc2ccccc2c1=O,94.2*
C=CCN1C(=O)[C@@]2(O[C@@H](CCO)[C@H]([Si](C)(C)c3ccc(OC)cc3)[C@H]2C)c2cc(NC(C)=O)ccc21,105.7*
COc1ccc(-c2noc(CC(=O)O)c2-c2ccc(OC)cc2)cc1,1.9
CC(C)NC(=O)Nc1ccc2c(c1)CC(=O)N([C@H](C)CO)C[C@@H](C)[C@H](CN(C)S(C)(=O)=O)O2,8.9
COc1ccc(S(=O)(=O)Nc2ccc3c(c2)C(=O)N([C@H](C)CO)C[C@@H](C)[C@H](CN(C)Cc2ccc(-c4ccccc4)cc2)O3)cc1,14.0
c1ccc2c(c1)N1CCCCCC1N2Cc1ccncc1 (centres undefined),7.8
C[C@H]1CN([C@@H](C)CO)C(=O)Cc2cc(NC(=O)CCN3CCOCC3)ccc2O[C@@H]1CN(C)Cc1ccc(Cl)c(Cl)c1,90.5*
COC(=O)CNC(c1ccccc1)c1cc(Br)ccc1NC(=O)c1ccccc1Cl (centres undefined),97.1*
CCC(Sc1nc(Nc2ccc(F)cc2)c2ccccc2n1)C(=O)Nc1ccc2c(c1)OCO2 (centres undefined),118.4*
C[C@H]1CN([C@@H](C)CO)C(=O)Cc2cc(NC(=O)Nc3ccccc3)ccc2O[C@@H]1CN(C)C(=O)Nc1ccc(C(F)(F)F)cc1,39.7
Nc1ncnc2c1ncn2C1OC(CO)[C@H](O)[C@@H]1S (some centres undefined),-0.1
c1coc(Cn2c(SCc3nc4ccccc4[nH]3)nnc2-c2ccco2)c1,6.1
C[C@H]1CN([C@@H](C)CO)C(=O)c2cccc(NC(=O)C3CC3)c2O[C@@H]1CN(C)Cc1ccc(Oc2ccccc2)cc1,93.8*
SMILES,U2OS ROS induce
COc1cc2c(c(OC)c1)C(=O)OC(C)C2 (centres undefined),-3.0
O=C(CSc1ncccn1)Nc1ccc(Cl)cc1Cl,-35.4
O=C(NC(c1ccccc1)c1ccccc1)c1ccccc1Cl,-15.6
COc1ccc(NC(=O)Cc2nc(-c3ccc([N+](=O)[O-])cc3)cs2)cc1,94.2*
O=C(NCC1CCCO1)c1cc(=O)[nH]c2ccc(Br)cc12 (centres undefined),-8.9
CC(=O)OCC(=O)[C@@]1(O)[C@H](C)C[C@H]2[C@@H]3CCC4=CC(=O)C=C[C@]4(C)[C@@]3(F)[C@@H](O)C[C@@]21C,8.7
CCOC(=O)c1cnn(CCOC(=O)c2ccccc2F)c1NC(=O)c1ccccc1F,-0.1
O=c1[nH]c(CSc2nnc(-c3ccccc3)n2C2CCCCC2)nc2ccccc12,2.6
Cc1noc(C)c1NC(=O)N(C)C[C@H]1Oc2ccc(NC(=O)CCCCCC(=O)Nc3ccccc3N)cc2C(=O)N([C@H](C)CO)C[C@@H]1C,-3.8
C[C@H]1CN([C@@H](C)CO)C(=O)Cc2cc(NS(=O)(=O)c3cn(C)cn3)ccc2O[C@H]1CN(C)C(=O)Nc1cccc2ccccc12,121.1*
COC(=O)C1=CN(c2ccc(F)cc2)C=C(C(=O)OC)C1c1cccc(O)c1,43.7
CC(=O)Nc1ccccc1C(=O)N(Cc1ccccc1)Cc1ccccc1,-9.7
COCCOC(=O)N1C(=O)[C@@]2(c3cc(C#CCC(C(=O)OC)C(=O)OC)ccc31)[C@H](c1ccccc1OCCO)N1[C@H](c3ccccc3)[C@H](c3ccccc3)OC(=O)[C@H]1[C@@H]2C(=O)NC[C@H](O)c1ccccc1,319.6*
Cc1noc(C)c1S(=O)(=O)N(C)C[C@H]1OCCCC[C@@H](C)Oc2ccc(NS(=O)(=O)c3ccc(Cl)cc3)cc2C(=O)N([C@H](C)CO)C[C@@H]1C,110.3*
CC(C)[C@@H]1C=C(C(=O)O)O[C@H](OCc2ccc(CO)cc2)C1,5.6
C=CCNC(=O)[C@H]1[C@@H]2C(=O)O[C@@H](c3ccccc3)[C@@H](c3ccccc3)N2[C@@H](c2ccc(O)cc2)[C@]12C(=O)Nc1ccc(C#Cc3ccc(OC)cc3)cc12,11.0
O=c1c2ccccc2oc2ccc(O)cc12,-10.4
C[C@@H]1CN([C@H](C)CO)C(=O)Cc2cc(N(C)C)ccc2O[C@@H]1CN(C)Cc1ccc(C(=O)O)cc1,-5.5
Cc1ccc(C(=O)NCCNc2ccccc2[N+](=O)[O-])cc1,-2.4
C[C@H](CO)N1C[C@H](C)[C@@H](CN(C)S(=O)(=O)c2cn(C)cn2)OCc2cnnn2CCCC1=O,0.0
Cc1cc(C)c(SCC(=O)NCc2ccc3c(c2)OCO3)c(C)c1,-14.6
Cc1cc(/N=C\N(C)C)n2c(nc3ccccc32)c1C#N,47.8
COCCOC(=O)N1C(=O)[C@@]2(c3cc(C#Cc4ccc(OC)cc4)ccc31)[C@H](C(=O)NC[C@H](O)c1ccccc1)[C@H]1C(=O)O[C@H](c3ccccc3)[C@H](c3ccccc3)N1[C@@H]2c1ccc(OCCO)cc1,12.9
C[C@H](CO)N1C[C@H](C)[C@H](CN(C)S(=O)(=O)c2cn(C)cn2)Oc2ncc(C#Cc3ccc(C(F)(F)F)cc3)cc2C1=O,7.4
Clc1cc(Cl)cc(OCc2nn[nH]n2)c1,-3.9
SMILES,U2OS ROS induce
Cc1ccc(S(=O)(=O)Nc2ccc3c(c2)CC(=O)N([C@H](C)CO)C[C@H](C)[C@H](CN(C)Cc2ccc(Cl)c(Cl)c2)O3)cc1,12.3
C[C@H]1CN([C@@H](C)CO)C(=O)Cc2cc(NS(=O)(=O)c3ccc(Cl)cc3)ccc2O[C@H]1CN(C)Cc1ccc(Cl)c(Cl)c1,1.5
C[C@H]1CN([C@@H](C)CO)C(=O)Cc2cc(NC(=O)CCN3CCOCC3)ccc2O[C@H]1CN(C)C(=O)Nc1ccc(C(F)(F)F)cc1,2.4
O=C(O)c1ccc(CNC(=O)c2ccc(NC(=O)c3ccco3)cc2)cc1,98.7*
O=C(N1CCOCC1)[C@]1(CCS(=O)(=O)c2ccccc2)N=C(c2ccc(OCCCO)cc2)O[C@@H]1c1ccccc1,56.0
CN(CC(=O)Nc1ccccc1F)S(=O)(=O)c1ccc2ccccc2c1,-6.0
CC1(C)CC[C@]2(C(=O)O)CC[C@]3(C)C(=CCC4[C@@]5(C)CC[C@H](O[C@@H]6O[C@H](C(=O)O)[C@@H](O[C@@H]7O[C@H](CO)[C@@H](O)[C@H](O)[C@H]7O)[C@H](O)[C@H]6O[C@@H]6O[C@H](CO)[C@@H](O)[C@H](O)[C@H]6O)C(C)(C)C5CC[C@]43C)C2C1 (some centres undefined),-2.4
C=CCNC(=O)[C@@H]1[C@H]2C(=O)O[C@H](c3ccccc3)[C@H](c3ccccc3)N2[C@H](c2ccccc2OCCO)[C@@]12C(=O)Nc1ccc(C#CCC(C(=O)OC)C(=O)OC)cc12,191.7*
COc1ccc(-c2oc3ncn(CC(C)C)c(=N)c3c2-c2ccc(OC)cc2)cc1,94.4*
C=CCNC(=O)[C@H]1[C@@H]2C(=O)O[C@@H](c3ccccc3)[C@@H](c3ccccc3)N2[C@@H](c2ccccc2OCCO)[C@]12C(=O)Nc1ccc(C#Cc3ccc(OC)cc3)cc12,14.3
CCCc1cc(-n2cnc3ccccc32)n2c(nc3ccccc32)c1C#N,36.6
C=CCNC(=O)[C@@H]1[C@H]2C(=O)O[C@H](c3ccccc3)[C@H](c3ccccc3)N2[C@H](c2ccccc2OCCO)[C@@]12C(=O)Nc1ccc(C#Cc3ccc(OC)cc3)cc12,25.3
CC(C)(C)c1cn2c3ccccc3nc2n1CCNC1CCCCC1,28.1

# Compound activity from PubChem BioAssay.
